In the library only some 21% were active in any assay of this set; here they are far more common.
CHX counter – Cycloheximide Counterscreen for Small Molecule Inhibitors of Shiga Toxin; 12% of 300,000 active; cell reporter, cycloheximide protein synthesis inhibition counterscreen; max response, %; in the data active = max response mostly above about 13%, no sharp cut-off; inactive = mostly below about 14%; also: read at 38.3 µM for the half of the compounds with a filed dose
Shiga inhibitor – A qHTS for Small Molecule Inhibitors of Shiga Toxin; Vero cells, Shiga toxin protein synthesis inhibition reporter; inhibition, % at 38.7 µM; 9.2% of 290,000 active; AID 2315, 2010; in the data active = inhibition mostly above about 28%, no sharp cut-off; inactive = mostly below about 43%
AMA1-RON2 inh – qHTS for Inhibitors of AMA1-RON; Towards Development of Antimalarial Drug Lead: Primary Screen; Plasmodium falciparum AMA1 (3D7) - RON2 peptide interaction; AlphaScreen AMA1-biotinylated RON2 peptide binding; Potency, µM (series often up to 58.2 µM), actives largely listed as inhibitors; 0.2% of 360,000 active; AID 720542, 2013; also: nearly all actives have a fitted effect of over 45% in size
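AMA1 (3D7) with his tag at 25 nM final met compounds first, then biotinylated RON2 peptide at 25 nM; detection used donor plus acceptor beads, 10 µg/mL apiece, read by AlphaScreen after 30 min at room temperature.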
HCV inhibitor – qHTS Assay for Inhibitors of Hepatitis C Virus (HCV); Huh7.5.1 HCVcc-Cre infection, luciferase reporter, 44 h; Potency, µM (highest dose often 41.8 µM), hits mostly inhibitors; 3.4% of 340,000 active; AID 651820, 2012
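Luciferase read-out (15 sec integration) after a 15 min room-temperature substrate step quantifies HCVcc-Cre infection. Cells, 1,000 per well, had compound added 4 h post-plating, then virus at ~0.5 moi, and were cultured 44 h.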
Pf growth 48h – Primary qHTS for delayed death inhibitors of the malarial parasite plastid, 48 hour incubation; P. falciparum luciferase growth in erythrocytes, 48 h; Potency, µM (highest dose often 28.7 µM), usual class: inhibitors; 5.9% of 310,000 active
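Read-out is firefly luciferase luminescence from an integrated reporter in P. falciparum, so falling signal marks reduced parasite growth. Infected erythrocytes were at 2% hematocrit and 0.1% parasitemia (final) in Albumax-supplemented RPMI 1640.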
Pf growth 96h – Primary qHTS for delayed death inhibitors of the malarial parasite plastid, 96 hour incubation | 6.9% of 320,000 active | P. falciparum luciferase reporter growth, 96 h | Potency, µM (doses to about 28.7 µM), actives largely listed as inhibitors | AID 504834, 2011
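96 h incubation, 37 C, 5% CO2, of luciferase-reporter P. falciparum-infected RBCs (2% hematocrit, 0.05% parasitemia final) with test compounds; endpoint luminescence.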
Numbers stand for hits; . = inactive; ? = inconclusive; / = no result given; [ ] = dose if it differs, or a comment. Unless noted, calls follow the shape of the dose curve; as a rule, active = well fitted curve in the direction sought with a large enough effect; inconclusive = small, poorly fitted or top-dose-only effect, or another doubt; inactive = no such curve, though single readings can be large; an effect the other way counts as inactive or inconclusive.

SMILES | CHX counter | Shiga inhibitor | AMA1-RON2 inh | HCV inhibitor | Pf growth 48h | Pf growth 96h
CCN1CCCC1CNC(=O)c1ccc2c(c1)NC(=O)/C(=C\c1ccc(C)cc1)S2 (centres undefined) | . | . | . | 6.3µM | ? | ?
CC(=O)NN1C(=O)/C(=C/c2ccc(C(C)C)cc2)SC1=S | 16.5 | . | . | . | . | .
Cc1ccc(OCC(=O)Nc2cc(C)on2)c([N+](=O)[O-])n1 | 35 | 105 | . | . | . | .
COc1ccc(N2CCN(C3CCCN(S(=O)(=O)c4ccc(C)cc4C)C3)CC2)cc1 (centres undefined) | . | . | . | 8.91µM | ? | ?
O=C(Nc1nnc(SCc2ccccn2)s1)C1CC(=O)N(c2ccc(F)cc2)C1 (centres undefined) | . | . | . | . | . | ?
Cc1cc2oc(C(=O)Nc3nonc3C)c(C)c2cc1Cl | . | . | . | . | . | 8.3µM
COc1ccc(-c2nc3n(c(=O)c2C#N)CCCS3)cc1 | 14.5 | . | . | ? | / | .
COc1ccc(N(C)C(=O)c2ccc3snnc3c2)cc1 | . | . | . | . | . | 10µM
Clc1ccccc1N/N=C/c1ccc2c(c1)OCO2 | 75.9 | 115.5 | ? | . | . | .
O=[N+]([O-])c1ccc(CSc2nc3ccccc3[nH]2)cc1 | 35 | 38 | . | ? | . | ?
CCCc1nc2ccc(Br)cn2c1Cc1cccc(Cl)c1 | / | / | . | / | / | /
COc1cc(NC(=S)NCCc2ccccc2)c(OC)cc1NC(=O)CC(C)C | . | . | . | ? | . | ?
COc1ccc(NC(=O)CC2CCCCC2)cc1OC | 27 | . | ? | . | 3.3µM | 2.6µM
O=C1Nc2ccccc2-c2nnnn2C1N1CCCCC1 (centres undefined) | / | / | . | / | / | /
CCn1c(=O)c2[nH]c(SC)nc2n(CC)c1=O | / | / | . | / | / | /
CCOc1ccccc1Oc1cn[nH]c1-c1ccc(O)cc1O | . | . | . | ? | 8.28µM | 9.28µM
CN(CC(=O)Nc1cccc(F)c1)CC(=O)Nc1ccccc1Oc1ccccc1 | . | . | . | . | ? | ?
Cn1nccc1C(=O)OCC(=O)Nc1cccc(Cl)c1 | / | / | . | . | . | ?
COc1ccc(/C(C)=N/Nc2nc3ccccc3nc2C)cc1 | 45 | 76 | . | 13µM | . | .
CC(=O)NC(c1ccc([N+](=O)[O-])cc1)c1c(O)ccc2ccccc12 (centres undefined) | . | . | . | . | ? | .
COc1ccc(OC)c(NC(=O)CCN2CC(C)CC(C)C2)c1 (centres undefined) | . | / | . | . | . | .
CCOC(=O)c1c(C)[nH]c(C(=O)COC(=O)c2ccccc2NC(=O)c2ccco2)c1C | . | . | . | ? | . | .
COc1ccc(N2C(=O)CCC(C(=O)NCc3ccccn3)C2c2ccc(OC)c(OC)c2)cc1 (centres undefined) | . | . | . | . | . | 4.7µM
O=C(c1ccc2nc(Cc3ccccc3F)oc2c1)N1CC[C@H](O)C1 | 29.5 | 38.9 | . | . | . | .
CCCOc1ccc(Oc2nc(-c3ccncc3)nc3ccccc23)cc1 | . | . | . | ? | 1.31µM | 1.04µM
SMILES | CHX counter | Shiga inhibitor | AMA1-RON2 inh | HCV inhibitor | Pf growth 48h | Pf growth 96h
O=C(Nc1nnc(C(F)(F)F)s1)C1COc2ccccc2O1 (centres undefined) | 34 | 44 | . | . | / | .
CCOc1ccc(/C=N/NC(=O)c2cc(-c3ccco3)nc3ccccc23)cc1 | 47.4 | 103.2 | . | ? | . | .
O=C(NCCc1ccccc1)C1CCN(S(=O)(=O)c2cccnc2)CC1 | . | . | . | . | / | 7.4µM
O=C(Nc1cccnc1)C1COc2ccccc2O1 (centres undefined) | . | . | . | . | . | .
O=C(CN1C(=O)c2ccc([N+](=O)[O-])cc2C1=O)Nc1ccccc1N1CCCC1 | / | / | . | . | . | .
CC(=O)N1CCN=C1SCc1cccc(F)c1 | . | . | . | . | . | .
COc1ccc(Br)c(-c2nnc(CS(=O)(=O)c3ccccc3)o2)c1 | 36.0 | 88.7 | . | . | . | .
O=C(COc1cccnc1[N+](=O)[O-])c1c[nH]c2ccccc12 | 19.5 | . | . | . | . | .
COc1ccc(NC(=O)C(CC(C)C)NC(=O)C2CCCCC2)c(OC)c1 (centres undefined) | . | . | . | . | . | ?
O=C(COc1ccc2ccccc2c1)N1c2ccccc2Sc2ccccc21 | . | . | . | . | ? | 13µM
O=C(C1CCC(=O)N(C2CCCC2)C1)N1CCC(Oc2ccccc2Cl)CC1 (centres undefined) | . | . | . | ? | . | .
CCSc1ccc(NC(=O)c2cccnc2)cc1 | 33.5 | . | . | . | . | .
S=C(NCc1cccnc1)NCc1cccnc1 | . | . | . | . | . | 10µM
CC1(C)CC(=O)C2=C(C1)NC(=O)CC2 | / | / | . | / | / | /
CC(COc1cccc2ccccc12)CN1CCN(C)CC1 (centres undefined) | . | . | . | 5.01µM | ? | ?
Cn1c(=O)c2cc(NC(=O)NCc3ccccc3)ccc2n1Cc1ccc(Cl)cc1 | / | / | . | / | / | /
Cc1nc2ccccc2c(=O)n1NC(=O)C1CC1 | . | . | . | . | . | .
COc1cccc(NC(=S)N(CCCN2CCOCC2)C(C)c2cc3ccccc3o2)c1 (centres undefined) | . | . | . | . | ? | .
O=C(C1CCN(S(=O)(=O)c2cccnc2)CC1)N1CCN(c2ccccc2Cl)CC1 | 26 | . | . | . | ? | .
CC1(C(=O)NC(=S)NNC(=O)c2ccncc2)CCCCC1 | . | . | . | . | ? | ?
O=C(NCC1CCCO1)c1cc2ccccc2nc1Cl (centres undefined) | 28 | 76 | . | . | . | .
Cc1c(N)cc2c(c1N)C(C)(C)CC2(C)C | / | / | . | . | / | /
Cc1ccc(Cl)cc1N1CCN(C(=O)CCS(=O)(=O)c2cccc3nonc23)CC1 | . | . | . | . | ? | 12µM
Cc1ccc(/C=N/NC(=O)C(O)c2ccccc2)o1 (centres undefined) | . | . | . | . | . | .
c1ccc(CCc2nc(-c3ccccn3)no2)cc1 | 31 | 125 | . | . | . | /
CCOc1cc(/C=C(/C#N)c2nc3ccccc3[nH]2)ccc1OCc1ccc(C(=O)O)o1 | . | . | . | . | ? | .
CCN1CCN(S(=O)(=O)c2ccc(OC)c(NC(=O)c3ccccc3F)c2)CC1 | / | / | . | . | . | 7.4µM

High-throughput results deposited in PubChem by National Center for Advancing Translational Sciences (NCATS).
